RGS4 inhibitor: blocks human RGS4-accelerated GTP hydrolysis; Transcreener GDP fluorescence polarization, RGS4-accelerated GTP hydrolysis; Potency, µM (titrated, usually from 114 µM), inactives show top-dose activity change, negative = inhibition, hits mostly inhibitors; 390,000 tested, 0.039% active; also: nearly all actives have a fitted effect of over 75% in size
Target sequence (P49798 whole entry, looked up): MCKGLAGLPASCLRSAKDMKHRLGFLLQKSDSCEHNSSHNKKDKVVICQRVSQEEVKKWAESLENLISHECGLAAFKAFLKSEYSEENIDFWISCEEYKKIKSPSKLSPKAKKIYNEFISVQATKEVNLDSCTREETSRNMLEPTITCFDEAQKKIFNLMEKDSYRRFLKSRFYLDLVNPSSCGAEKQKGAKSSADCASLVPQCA
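MLSMR compounds (23 nl, pin-transferred) preincubated 10 min at room temperature with a 500nM (2x) first reagent, then RGS4 at 900nM (2x) plus Transcreener GDP mix added; fluorescence polarization (620/688 nm) read before and after 90 min at 30 °C.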
TDP1 block: blocks human tyrosyl-DNA phosphodiesterase 1. Q9NUW8. recombinant TDP1, AlphaScreen DNA substrate cleavage. Potency, µM (top dose mostly 130 µM), inactives show at the top dose activity change, negative = inhibition, hits mostly inhibitors. 350,000 tested, 0.28% active. AID 485290; also: nearly all actives have a fitted effect of over 40% in size
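Enzyme-compound mixtures sat 15 min at room temperature, followed by a 5 min reaction with 15 nM final substrate and 10 min with AlphaScreen beads. Recombinant human Tdp1 was used at 1 nM final.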
BLM inh: Bloom syndrome helicase (human) inhibition. P54132. recombinant BLM DNA unwinding, fluorescence dequenching. Potency, µM (series often up to 56.1 µM), for the others: top-dose activity change, negative = inhibition, actives largely listed as inhibitors. 350,000 tested, 0.2% active. AID 2528;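 also: plate controls were vehicle for no effect and no enzyme for full effect; nearly all actives have a fitted effect of over 35% in size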
APE1 inh: blocks human APE1 abasic DNA cleavage; AID 2517; P27695; 350,000 tested, 0.35% active; Potency, µM (titrated, usually from 65.8 µM), for the others: top-dose activity change, negative = inhibition, usual class: inhibitors; recombinant APE1, TAMRA/BHQ-2 abasic DNA cleavage fluorescence;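 also: plate controls were vehicle for no effect and reference inhibitor for full effect; nearly all actives have a fitted effect of over 55% in size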
Target sequence (P27695 whole entry, looked up): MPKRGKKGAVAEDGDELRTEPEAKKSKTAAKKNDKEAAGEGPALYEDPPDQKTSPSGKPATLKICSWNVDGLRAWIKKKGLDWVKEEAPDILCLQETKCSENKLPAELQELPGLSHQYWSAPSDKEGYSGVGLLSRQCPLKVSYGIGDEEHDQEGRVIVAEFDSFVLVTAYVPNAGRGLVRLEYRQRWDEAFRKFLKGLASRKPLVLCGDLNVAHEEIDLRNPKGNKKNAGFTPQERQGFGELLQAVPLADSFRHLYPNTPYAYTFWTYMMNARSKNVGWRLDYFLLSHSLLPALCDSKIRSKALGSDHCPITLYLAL
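Endonuclease cleavage of a quenched abasic-site DNA duplex (50 nM) by APE1 (0.75 nM) was tracked by TAMRA dequenching. Compounds were preincubated with enzyme 15 min at room temperature; data normalized to buffer-only and DMSO wells plus NSC13755 control.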
RECQ1 inh: blocks DNA unwinding by human RECQ1 | P46063 | RECQ1 DNA unwinding, red fluorescence kinetic read | Potency, µM (series often up to 57.3 µM), for inactives: at the highest dose activity, negative = inhibition, hits mostly inhibitors | 240,000 tested, 0.54% active | AID 2549;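 also: plate controls were vehicle for no effect and no enzyme for full effect; nearly all actives have a fitted effect of over 30% in size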
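50 nM RECQ1T1 preincubated 15 min with compound in Tris pH 8.0 buffer with MgCl2, DTT, Tween-20 and 2.5 ug/ml poly(dI-dC); started with 200 nM TAMRA/BHQ-2 forked duplex and 2 mM ATP. Unwinding read as fluorescence (525/598 nm), two reads 2 h apart.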
GCN5L2 inh: blocks human GCN5L2 histone acetyltransferase. GCN5L2 HAT assay, ThioGlo1 CoA-SH fluorescence. Q92830. AID 504327. Potency, µM (top dose mostly 58.9 µM), without a hit: at the highest dose activity change, negative = inhibition, most hits filed as inhibitors. 390,000 tested, 0.21% active
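Fluorescence readout, Ex340nm/Em540nm: ThioGlo1 (50uM final) reacts with free CoA thiol released as 20nM GCN5L2 acetylates H3(1-25) peptide (75uM) using acetyl-CoA (70uM). Compound and enzyme sat 15 min beforehand; 20 min room-temperature reaction.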
* hit, by the source's call; i = inactive; u = inconclusive; x = not tested or not shown; ! = not active in a repeat; [ ] = dose if it differs, or a comment. Rows were chosen to be rich in hits. Some 0.87% of all compounds tested hit in one or more screens of this group. Calls follow the shape of the dose curve; as a rule, active = well fitted curve in the direction sought with a large enough effect; inconclusive = small, poorly fitted or top-dose-only effect, or another doubt; inactive = no such curve, though single readings can be large; an effect the other way counts as inactive or inconclusive. Unless noted, % is scaled to controls: 0 for no effect and ±100 for the full control effect; potency is read from the fitted curve at half-maximal effect.

SMILES	RGS4 inhibitor	TDP1 block	BLM inh	APE1 inh	RECQ1 inh	GCN5L2 inh
Cc1ccc(C)c(S(=O)(=O)N(C)Cc2cccs2)c1	3%	79µM*	x	29%	x	-12%
CN(C)Cc1ccccc1-c1cncnc1NCc1ccccc1	x	x	-13%	0%	6%	2%
CC1(C)O[C@@H]2C[C@H]3[C@@H]4CCC5=CC(=O)C=C[C@]5(C)[C@H]4C(O)C[C@]3(C)[C@]2(C(=O)CO)O1 (stereo partly drawn)	x	x	-11%	x	x	-16%
C[C@H]1Cc2c(COc3ccccc3)nc3c(c2CO1)CN(S(=O)(=O)c1ccc2c(c1)OCCN2C)CC3	x	9%[12.3 µM]	1%[12.4 µM]	17%[12.4 µM]	i[11.5 µM]	x
CC1=CC(=O)c2c(O)ccc(O)c2C1=O	x	-3%	18µM*	2µM*	3.5µM*	13µM*
COc1ccc(CCN2C(=O)C3C4CC(C5C(C(N)=O)=NOC45)C3C2=O)cc1OC (stereo not drawn)	-5%	13µM*	-7%	u	-9%	-12%
COC(=O)N[C@@H](CCc1ccccc1)[C@]1(C(C)=O)CCCC1=O	x	1%	5%	-4%	i	x
Cc1ccc(S(=O)(=O)N2CCCCC2)cc1C(=O)Nc1cccnc1	-11%	20µM*	-19%	3%	u	-5%
O=C(O)c1ccc2c(c1)C(=O)/C(=C\c1ccco1)C2=O	-40%	7.1µM*	140%	7.9µM*	u	-19%
CC1CC=CC2C1C(=O)N(Cc1ccccc1)C2c1ccc(-c2ccc(N(C)C)cc2)cc1F (stereo not drawn)	7%	20%	-8%	-2%	1%	x
CN1CCN(c2ncncc2-c2cccnc2)CC1	x	x	-17%	1%	2%	0.89µM*
C[C@H](NC(=O)CNC(=O)[C@@H](NC(=O)[C@H](Cc1ccccc1)NC(=O)CNC(=O)CNC[C@@H](N)Cc1ccccc1)[C@@H](C)O)C(=O)N[C@@H](CCCN=C(N)N)C(=O)N[C@@H](CCCCN)C(=O)N[C@@H](CO)C(=O)N[C@@H](C)C(=O)N[C@@H](CCCN=C(N)N)C(=O)N[C@@H](CCCCN)C(N)=O	x	15%	19%	4%	-6%	-3%
O=C(N[C@@H](Cc1ccccc1)C(=O)CCl)OCc1ccccc1	3.4µM*	10%[56.1 µM]	x	13%	i	-3%
Cc1ccnc(NC(=S)NC(=O)/C=C/c2ccco2)c1	-31%	2%	-13%	u	u	1%
O=C(Nc1cccc(S(=O)(=O)Nc2ccccc2F)c1)c1ccco1	-19%	1%	x	3%	x	-4%
COc1ccc(C(=O)OCC(=O)N2CCc3ccccc3C2)cc1OC	-23%	0%	x	26%	x	-3%
CC[C@H](C)[C@H](NC(=O)[C@H](CC(=O)O)NC(=O)[C@H](CC(N)=O)NC(=O)[C@@H](NC(=O)[C@H](CCCNC(=N)N)NC(=O)[C@@H](NC(=O)[C@@H](NC(=O)[C@@H](NC(=O)[C@@H](NC(=O)[C@H](CCCCN)NC(=O)[C@@H](NC(=O)[C@H](CC(C)C)NC(=O)[C@@H](NC(=O)[C@H](CCCCN)NC(=O)[C@@H](NC(=O)[C@H](CC(=O)O)NC(=O)[C@H](CC(=O)O)NC(=O)[C@H](CCC(N)=O)NC(=O)[C@@H](NC(=O)[C@H](CCCCN)NC(=O)[C@H](CCC(N)=O)NC(=O)[C@@H](NC(=O)[C@@H]1CCCN1C(=O)[C@@H](N)C(C)C)[C@@H](C)CC)C(C)C)[C@@H](C)O)[C@@H](C)O)[C@@H](C)CC)[C@@H](C)O)[C@@H](C)CC)C(C)C)[C@@H](C)O)[C@@H](C)CC)C(=O)N[C@@H](CO)C(=O)N[C@@H](Cc1cnc[nH]1)C(=O)N[C@H](C(=O)N[C@@H](CCC(N)=O)C(=O)N[C@@H](CO)C(=O)N[C@H](C(=O)N[C@@H](CO)C(=O)N[C@@H](CO)C(=O)N[C@@H](CCCCN)C(=O)N[C@@H](CCC(N)=O)C(=O)N[C@@H](CCCCN)C(=O)O)C(C)C)[C@@H](C)O	x	11%	0%	4%	-25%	-10%
CCC(C)/C=C/C1=CC2=C(Cl)C(=O)C3(C)OC(=O)C(C(=O)C(C)C(C)O)C3C2=CO1 (stereo not drawn)	-39%	u	-12%	10µM*	-19%	0%
O=C(O)c1ccc2ncsc2c1	-15%	45µM*	-7%	2%	i	-15%
Cc1ccc(NC(=O)CSc2nnc(-c3cccc([S+](=O)([O-])N4CCCC4)c3)n2-c2ccccc2)cc1	x	x	x	49%	x	x
CCCCCCCCC1OC1CCCCCCCC(=O)O (stereo not drawn)	x	3%	-1%	-2%	6%	x
COc1ccc(N2CCN(C(=O)Cn3nc(Cc4cccnc4)c4ccccc4c3=O)CC2)cc1	36%	1%	1%	x	x	-10%
O=C(O)CCNc1ccc(NCCC(=O)O)c2c1C(=O)c1ccccc1C2=O	-126%	x	u	6.7µM*	x	-15%
O=C1C=C(N2CCN(c3ccccn3)CC2)C(=O)c2c(O)ccc(O)c21	-10%	x	x	x	x	x
O=C1N[C@@H]2[C@H](CCCCC(=O)Oc3ccc([N+](=O)[O-])cc3)SC[C@H]2N1	x	29%	-3%	-2%	-7%	26%
SMILES	RGS4 inhibitor	TDP1 block	BLM inh	APE1 inh	RECQ1 inh	GCN5L2 inh
O=C(NNC(=O)c1cccs1)c1ccc(Cl)nc1	1%	89µM*	x	9%	x	-5%
COc1ccc(/C=N/Nc2cc(C)nc3ccc(OC)cc23)c(OC)c1	-53%	6%	25µM*	27µM*	x	-13%
COc1ccc(CN(Cc2ccccc2)C(=O)c2ccccc2O)cc1	x	11µM*	x	x	x	x
S=c1[nH]nc(-c2cc(-c3ccccc3)n[nH]2)n1/N=C/c1cccc(Cl)c1	u	35µM*	-20%	-5%	u	-21%
Cc1ccc(C(=O)Oc2ccc(C(=O)COC(=O)C3CC(=O)N(Cc4ccco4)C3)cc2)cc1 (stereo not drawn)	-14%[11.4 µM]	u	-28%	32µM*	-29%	-18%
O=C(N/N=C/c1cn(-c2cccs2)nc1-c1ccccc1)c1ccccc1O	-2%	-3%	20µM*	2%	-2%	-29%
O=C(/C=C\c1ccccc1)c1ccccc1O	x	10%[21 µM]	1%[12.4 µM]	1%[12.4 µM]	i[11.5 µM]	x
Cc1ccc(-c2nc(-c3ccccc3)no2)c(Cl)c1	9%	56µM*	-13%	18%	-11%	-7%
O=C1NC(=Nc2ccc(Cl)cc2)/C(=C/c2ccco2)S1	-5%	x	11µM*	u	-13%	-23%
Cc1ccc(C(=O)COC(=O)C2C3C=CC(C3)C2C(=O)OCC(=O)c2ccc(C)c(C)c2)cc1C (stereo not drawn)	-4%	4%	-5%	-5%	i	0.79µM*
Cc1noc(C)c1-c1ccc2ncnc(NCc3ccc4c(c3)OCO4)c2c1	x	11%	1%	-8%	-5%	x
COc1ccccc1-c1coc2cc(O)ccc2c1=O	x	12%[56.1 µM]	-1%	0%	i	25µM*
O=S(=O)(O)c1cccc2c(N=Nc3ccc(O)c4ncccc34)cccc12	-6%	x	u	24µM*	x	u
CO[C@H]1C[C@H](O[C@H]2[C@H](C)[C@@H](O[C@@H]3O[C@H](C)C[C@H](N(C)C)[C@H]3OC(C)=O)[C@@H](C)C[C@]3(CO3)C(=O)[C@H](C)[C@@H](OC(C)=O)[C@@H](C)[C@@H](C)OC(=O)[C@@H]2C)O[C@@H](C)[C@@H]1OC(C)=O	x	x	x	2%[21 µM]	x	x
O=C1CCc2cc(S(=O)(=O)NCc3ccccc3)ccc2N1	x	1%	x	x	x	x
CCCCN(C(=O)CN1CC(C)OC(C)C1)c1c(N)n(CC(C)C)c(=O)[nH]c1=O (stereo not drawn)	4%	5%	3%	18%	-5%	-2%
CC(C)=CCC/C(C)=C/COc1c2occc2cc2ccc(=O)oc12	2%	20µM*!	-19%	u	-5%	-19%
CCC(=O)Nc1nnc(Sc2ccc(N(C)C)cc2)s1	-12%	45µM*	-9%	-1%	-8%	-5%
O=[N+]([O-])c1ccc(O)c(C=Nc2ccc3c(c2)OCO3)c1	-15%	0%	-9%	15%	21%	u
Cc1ccc(NS(=O)(=O)c2cc3c(cc2C)NC(=O)CO3)cc1C	x	1%	x	x	x	x
CCCCCC(=O)Cc1cc(O)cc2c1C(=O)Oc1cc(O)c(C(=O)O)c(CCCCC)c1O2	-20%	x	u	6%	16µM*	-24%
Cc1cc(=O)oc2c3c(cc(OCC(=O)N4CCC(C(=O)O)CC4)c12)OC(C)(C)CC3	15%	x	-2%	35%	x	18µM*
Cc1ccc(Nc2nc(C#N)nc(NC3CCCC3)n2)cc1	x	-3%	x	x	x	x
